# Laboratory results from the supplement of paper PMC8728848.
# Only a selection was taken, and the strongest signals are over-represented in it overall.
# B1: AT5G17240(42) (Arabidopsis thaliana), Q6NQJ8 (protein)
# chain: MDLEHQTMETFLRWAAEIGISDSIDSSRFRDSCLGHSLSVSDFPDAGGRGLGAARELKKGELVLKVPRKALMTTESIIAKDLKLSDAVNLHNSLSSTQILSVCLLYEMSKEKKSFWYPYLFHIPRDYDLLATFGNFEKQALQVEDAVWATEKATAKCQSEWKEAGSLMKELELKPKFRSFQAWLWASATISSRTLHVPWDSAGCLCPVGDLFNYDAPGDYSNTPQGPESANNVEEAGLVVETHSERLTDGGFEEDVNAYCLYARRNYQLGEQVLLCYGTYTNLELLEHYGFMLEENSNDKVFIPLETSLFSLASSWPKDSLYIHQDGKLSFALISTLRLWLIPQSQRDKSVMRLVYAGSQISVKNEILVMKWMSEKCGSVLRDLPTSVTEDTVLLHNIDKLQDPELRLEQKETEAFGSEVRAFLDANCLWDVTVLSGKPIEFSRKTSRMLSKWRWSVQWRLSYKRTLADCISYCNEKMNNLLGTQDRLRDL
# Experiments:
# Experiment in all cases: glycan array binding signal (z-score within array); higher = stronger binding
# Details in all cases: glycan notation: IUPAC condensed, linker removed
# [1] = biological target: Fuc(a1-2)Gal(b1-3)GalNAc(a1-3)[Fuc(a1-2)]Gal(b1-4)Glc
# How it was run: (§1)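 Negative Z-scores can be read as non-binding. The Z-score is calculated within each array and then averaged across arrays of one protein sequence at different concentrations or buffers and across linkers. Arrays, 3228 in all, were curated from the Consortium for Functional Glycomics database and kept only where the protein sequence was available.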
# [2] = biological target: Fuc(a1-2)Gal(b1-4)[Fuc(a1-3)]GlcNAc(b1-3)Gal(b1-4)[Fuc(a1-3)]GlcNAc
# How it was run: as §1
# [3] = biological target: Fuc(a1-2)Gal(b1-4)[Fuc(a1-3)]GlcNAc(b1-3)[Neu5Ac(a2-6)Gal(b1-4)GlcNAc(b1-6)]Gal(b1-4)Glc
# How it was run: as §1
# [4] = biological target: Fuc(a1-2)[Gal(a1-3)]Gal(b1-4)GlcNAc(b1-6)GalNAc
# How it was run: as §1
# [5] = biological target: Fuc(a1-2)[GalNAc(a1-3)]Gal(b1-3)GalNAc(a1-3)[Fuc(a1-2)]Gal(b1-4)GlcNAc
# How it was run: as §1
# [6] = biological target: Fuc(a1-2)[GalNAc(a1-3)]Gal(b1-4)[Fuc(a1-3)]GlcNAc(b1-3)GalNAc
# How it was run: as §1
# [7] = biological target: Fuc(a1-3)[Gal(b1-4)]GlcNAc(b1-2)Man(a1-3)[Fuc(a1-3)[Gal(b1-4)]GlcNAc(b1-2)Man(a1-6)]Man(b1-4)GlcNAc(b1-4)[Fuc(a1-6)]GlcNAc
# How it was run: as §1
# [8] = biological target: Gal(a1-3)GalNAc
# How it was run: as §1
# [9] = biological target: Gal(a1-3)[Gal(a1-4)]Gal(b1-4)GlcNAc
# How it was run: as §1
# [10] = biological target: Gal(a1-4)Gal(b1-4)Glc
# How it was run: as §1
# [11] = biological target: Gal(b1-3)GalNAc(b1-4)Gal(b1-4)Glc
# How it was run: as §1
# [12] = biological target: Gal(b1-3)GlcNAc(a1-3)Gal(b1-4)GlcNAc
# How it was run: as §1
# [13] = biological target: Gal(b1-4)Gal
# How it was run: as §1
# [14] = biological target: Gal(b1-4)GalNAc(a1-3)[Fuc(a1-2)]Gal(b1-4)GlcNAc
# How it was run: as §1
# [15] = biological target: Gal(b1-4)GlcNAc(b1-3)Gal(b1-4)GlcNAc(b1-3)Gal(b1-4)GlcNAc(b1-2)Man(a1-3)[Gal(b1-4)GlcNAc(b1-3)Gal(b1-4)GlcNAc(b1-3)Gal(b1-4)GlcNAc(b1-2)Man(a1-6)]Man(b1-4)GlcNAc(b1-4)[Fuc(a1-6)]GlcNAc
# How it was run: as §1
# [16] = biological target: Gal(b1-6)Gal
# How it was run: as §1
# [17] = biological target: Gal3S6S(b1-4)GlcNAc6S
# How it was run: as §1
# [18] = biological target: Gal6S(b1-4)Glc
# How it was run: as §1
# [19] = biological target: GalNAc(b1-3)Gal(a1-4)Gal(b1-4)GlcNAc
# How it was run: as §1
# [20] = biological target: GalNAc(b1-4)GlcNAc
# How it was run: as §1
# [21] = biological target: GalNAc4S6S(b1-4)GlcNAc
# How it was run: as §1
# [22] = biological target: GalNAc6S(b1-4)GlcNAc
# How it was run: as §1
# [23] = biological target: GlcA(b1-3)Gal
# How it was run: as §1
# [24] = biological target: GlcNAc(a1-4)Gal(b1-3)GlcNAc
# How it was run: as §1
# [25] = biological target: GlcNAc(a1-4)Gal(b1-4)GlcNAc(b1-3)Gal(b1-4)Glc
# How it was run: as §1
# [26] = biological target: GlcNAc(b1-2)Gal(b1-3)GalNAc
# How it was run: as §1
# [27] = biological target: GlcNAc(b1-2)[GlcNAc(b1-4)]Man(a1-3)[GlcNAc(b1-4)][GlcNAc(b1-2)Man(a1-6)]Man(b1-4)GlcNAc(b1-4)GlcNAc
# How it was run: as §1
# [28] = biological target: GlcNAc(b1-3)Gal(b1-4)GlcNAc(b1-2)[GlcNAc(b1-3)Gal(b1-4)GlcNAc(b1-6)]Man(a1-6)[GlcNAc(b1-3)Gal(b1-4)GlcNAc(b1-2)Man(a1-3)]Man(b1-4)GlcNAc(b1-4)GlcNAc
# How it was run: as §1
# [29] = biological target: GlcNAc(b1-3)Gal(b1-4)GlcNAc(b1-3)Gal(b1-4)GlcNAc(b1-2)[GlcNAc(b1-3)Gal(b1-4)GlcNAc(b1-3)Gal(b1-4)GlcNAc(b1-6)]Man(a1-6)[GlcNAc(b1-3)Gal(b1-4)GlcNAc(b1-3)Gal(b1-4)GlcNAc(b1-2)Man(a1-3)]Man(b1-4)GlcNAc(b1-4)[Fuc(a1-6)]GlcNAc
# How it was run: as §1
# [30] = biological target: GlcNAc(b1-3)Gal(b1-4)GlcNAc(b1-3)Gal(b1-4)GlcNAc(b1-3)Gal(b1-4)GlcNAc(b1-3)Gal(b1-4)GlcNAc(b1-2)[GlcNAc(b1-3)Gal(b1-4)GlcNAc(b1-3)Gal(b1-4)GlcNAc(b1-3)Gal(b1-4)GlcNAc(b1-3)Gal(b1-4)GlcNAc(b1-6)]Man(a1-6)[GlcNAc(b1-3)Gal(b1-4)GlcNAc(b1-3)Gal(b1-4)GlcNAc(b1-3)Gal(b1-4)GlcNAc(b1-3)Gal(b1-4)GlcNAc(b1-2)Man(a1-3)]Man(b1-4)GlcNAc(b1-4)[Fuc(a1-6)]GlcNAc
# How it was run: as §1
# [31] = biological target: GlcNAc(b1-6)Gal(b1-4)GlcNAc
# How it was run: as §1
# [32] = biological target: Kdn(a2-3)Gal(b1-4)[Fuc(a1-3)]GlcNAc
# How it was run: as §1
# [33] = biological target: Kdn(a2-6)Gal(b1-4)GlcNAc
# How it was run: as §1
# [34] = biological target: Man(a1-2)Man(a1-3)[Man(a1-6)]Man(a1-6)[Man(a1-2)Man(a1-3)]Man(b1-4)GlcNAc(b1-4)GlcNAc
# How it was run: as §1
# [35] = biological target: Man(a1-2)Man(a1-6)[Man(a1-3)]Man(a1-6)[Man(a1-2)Man(a1-2)Man(a1-3)]Man(b1-4)GlcNAc(b1-4)GlcNAc
# How it was run: as §1
# [36] = biological target: Man(a1-6)Man
# How it was run: as §1
# [37] = biological target: Neu5Ac(a2-3)Gal(b1-3)GalNAc
# How it was run: as §1
# [38] = biological target: Neu5Ac(a2-3)Gal(b1-4)GlcNAc(b1-3)Gal(b1-4)GlcNAc(b1-3)Gal(b1-4)GlcNAc(b1-2)Man(a1-3)[Neu5Ac(a2-3)Gal(b1-4)GlcNAc(b1-3)Gal(b1-4)GlcNAc(b1-3)Gal(b1-4)GlcNAc(b1-2)Man(a1-6)]GalNAc
# How it was run: as §1
# [39] = biological target: Neu5Ac(a2-3)Gal(b1-4)GlcNAc(b1-6)[Gal(b1-3)]GalNAc
# How it was run: as §1
# [40] = biological target: Neu5Ac(a2-3)Gal(b1-4)GlcNAc(b1-6)[Neu5Ac(a2-3)Gal(b1-3)]GalNAc
# How it was run: as §1
# [41] = biological target: Neu5Ac(a2-6)Gal
# How it was run: as §1
# [42] = biological target: Neu5Ac(a2-6)Gal(b1-4)GlcNAc(b1-2)Man(a1-3)[Gal(b1-4)GlcNAc(b1-2)Man(a1-6)]Man(b1-4)GlcNAc(b1-4)GlcNAc
# How it was run: as §1
# [43] = biological target: Neu5Ac(a2-6)Gal(b1-4)GlcNAc(b1-2)Man(a1-6)[Gal(b1-4)GlcNAc(b1-2)Man(a1-3)]Man(b1-4)GlcNAc(b1-4)GlcNAc
# How it was run: as §1
# [44] = biological target: Neu5Ac(a2-6)Gal(b1-4)GlcNAc(b1-3)GalNAc
# How it was run: as §1
# [45] = biological target: Neu5Gc(a2-3)Gal(b1-4)[Fuc(a1-3)]GlcNAc
# How it was run: as §1
binder,measurement,setting,value
B1,glycan array binding signal (z-score),[1],0.123
same,glycan array binding signal (z-score),[2],0.458
same,glycan array binding signal (z-score),[3],-0.37
same,glycan array binding signal (z-score),[4],-0.375
same,glycan array binding signal (z-score),[5],-0.276
same,glycan array binding signal (z-score),[6],6.64
same,glycan array binding signal (z-score),[7],0.044
same,glycan array binding signal (z-score),[8],1.94
same,glycan array binding signal (z-score),[9],8.82
same,glycan array binding signal (z-score),[10],4.63
same,glycan array binding signal (z-score),[11],1.23
same,glycan array binding signal (z-score),[12],-0.028
same,glycan array binding signal (z-score),[13],0.335
same,glycan array binding signal (z-score),[14],-0.444
same,glycan array binding signal (z-score),[15],-0.845
same,glycan array binding signal (z-score),[16],-0.362
same,glycan array binding signal (z-score),[17],1.61
same,glycan array binding signal (z-score),[18],-0.21
same,glycan array binding signal (z-score),[19],3.08
same,glycan array binding signal (z-score),[20],8.25
same,glycan array binding signal (z-score),[21],1.39
same,glycan array binding signal (z-score),[22],-0.134
same,glycan array binding signal (z-score),[23],-0.785
same,glycan array binding signal (z-score),[24],-0.54
same,glycan array binding signal (z-score),[25],-0.607
same,glycan array binding signal (z-score),[26],-0.394
same,glycan array binding signal (z-score),[27],-0.434
same,glycan array binding signal (z-score),[28],2.56
same,glycan array binding signal (z-score),[29],1.12
same,glycan array binding signal (z-score),[30],1.33
same,glycan array binding signal (z-score),[31],1.88
same,glycan array binding signal (z-score),[32],-0.336
same,glycan array binding signal (z-score),[33],-0.164
same,glycan array binding signal (z-score),[34],0.607
same,glycan array binding signal (z-score),[35],-0.172
same,glycan array binding signal (z-score),[36],0.232
same,glycan array binding signal (z-score),[37],-0.438
same,glycan array binding signal (z-score),[38],2.21
same,glycan array binding signal (z-score),[39],-0.303
same,glycan array binding signal (z-score),[40],-0.407
same,glycan array binding signal (z-score),[41],0.474
same,glycan array binding signal (z-score),[42],-0.171
same,glycan array binding signal (z-score),[43],-0.325
same,glycan array binding signal (z-score),[44],-0.543
same,glycan array binding signal (z-score),[45],-0.299
